Activity calls are given as the source filed them. Unless noted, how the calls were made is not given here.
Experiments:
[1] = tested on: Wnt5a (protein binding on small-molecule microarray); assay: Wnt5a binders on small-molecule microarray, primary screen, biophysical, 635/667 nm fluorescence (AID 1142); details: 635 nm fluorescence, higher = more signal;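 further: fluorescence read at 667 nm with signal to noise per printed feature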
[2] = cell viability in Huh7 cells, primary screen, cytotoxicity control for HCV replication inhibitor project, CellTiter-Glo luminescence, basal, 48 h (AID 1143); details: Huh7 HCV replicon, higher = more signal, called active from +8 up or from −8 down;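 further: Huh7 hepatoma cells carrying a hepatitis C replication reporter with no stimulus; test concentration not given here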
[3] = P. aeruginosa biofilm formation inhibitors, primary screen, PAO1 strain, BacTiter-Glo luminescence, LB-PBS (AID 1144); details: 12 h, higher = more signal
[4] = CREB reporter modulators without forskolin, primary screen, cell-based, PC12, CRE-LacZ reporter, unstimulated (AID 1145); details: no forskolin, luminescence, 4.5 h, higher = more signal, called active from +8 up or from −8 down
[5] = CREB reporter modulators under forskolin, primary screen, cell-based, PC12, CRE-LacZ reporter, forskolin-stimulated (AID 1146); details: luminescence, 4.5 h, higher = more signal, called active from +8 up or from −8 down;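 further: PC12 cells with 6xCRE LacZ reporter stimulated by forskolin 10 µM; beta-galactosidase reporter signal reflecting CREB driven transcription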
[6] = target: Streptavidin (Streptomyces avidinii) (UniProt P22629); assay: streptavidin binders on small-molecule microarray, primary screen, artefact control for SMM compound annotation, biophysical, 635/667 nm fluorescence (AID 1147); details: streptavidin binding, higher = more signal;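 further: signal reflects streptavidin binding to arrayed compounds as a control protein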
[7] = small-molecule binders of probe aInhba, primary screen, biochemical, small-molecule microarray, 635/667 nm fluorescence (AID 1148); details: higher = more signal;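 further: score merges 667nm spot fluorescence with signal-to-noise for antibody binding to printed compounds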
[8] = target: Torsin-1A (Homo sapiens) (UniProt O14656); assay: torsin A binders from cell lysate, primary screen, small-molecule microarray, wild-type, 635/667 nm (AID 1149); details: COS7 hTOR1A-WT lysate, 635 nm fluorescence, higher = more signal
[9] = target: Torsin-1A (Homo sapiens) (UniProt O14656); assay: small-molecule binders of mutant TOR1A in lysate, primary screen, cell lysate, small-molecule microarray, COS7 lysate, 635/667 nm fluorescence (AID 1150); details: COS7 hTOR1A mutant lysate, 635 nm fluorescence, higher = more signal;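 further: score pools 667 nm emission and signal to noise measuring lysate protein binding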
[10] = tested on: Sonic hedgehog protein (Shh); assay: small-molecule binders of Shh protein, primary screen, biochemical, small-molecule microarray, 635/667 nm fluorescence (AID 1151); details: small-molecule microarray binding, 635 nm fluorescence; higher = more signal;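 further: Shh protein binding to compounds spotted on small-molecule microarray slides; score combines spot fluorescence intensity with signal-to-noise across triplicate slides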
[11] = E. coli DRC41 culture turbidity changes, primary screen, E. coli filamentation inducer project, strain DRC41, OD650, 48 h (AID 1152);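 further: E. coli MC1000 strain DRC41 lacking acrAB efflux pump and sulA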; details: E. coli DRC41 (acrAB sulA), higher = more signal, called active from +8 up or from −8 down
[12] = small-molecule binders of probe aLefty1, primary screen, biochemical, small-molecule microarray, 635/667 nm fluorescence (AID 1153); details: higher = more signal;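 further: score merges spot fluorescence with signal-to-noise ratio from the scanned slide images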
[13] = PSAC antagonists in infected red cells, primary screen, cell-based, P. falciparum Indochina, OD700, 1 h (AID 1154); details: P. falciparum Indochina infected RBC osmotic lysis, higher = more signal, called active from +8 up or from −8 down
[14] = PSAC antagonists in infected red cells, primary screen, cell-based, P. falciparum Indochina, OD700, 2 h (AID 1155);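 further: lysis reports solute entry through the parasite surface anion channel PSAC; channel blockers reduce lysis of infected cells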; details: P. falciparum Indochina infected erythrocytes, osmotic lysis OD700; higher = more signal, called active from +8 up or from −8 down
[15] = osmotic lysis modulators in infected erythrocytes, primary screen, PSAC antagonist project, cell-based, P. falciparum Indochina, OD700, 3 h (AID 1156); details: higher = more signal, called active from +8 up or from −8 down
[16] = PSAC antagonists in infected red cells, primary screen, cell-based, P. falciparum Indochina, OD700, 18 h (AID 1157); details: P. falciparum Indochina infected erythrocytes, osmotic lysis OD700, 18 h; higher = more signal, called active from +8 up or from −8 down
[17] = modulators of S6 phosphorylation in cells, primary screen, cell-based, A549, cytoblot, luminescence, serum-stimulated (AID 1158); details: A549 phospho-S6 cytoblot, 5 h, higher = more signal;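 further: serum-stimulated A549 lung adenocarcinoma cells; signal is phosphorylated S6 detected by cytoblot immunostaining with HRP secondary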
[18] = target: NADPH oxidase 2 (Homo sapiens) (UniProt P04839); assay: NOX2-dependent H2O2 signal modulators, primary screen, NOX inhibitor project, cell-based, HEK293-NOX2, PMA-stimulated, Amplex Red fluorescence (AID 1159); details: 45 min, higher = more signal, called active from +8 up or from −8 down; further: test concentration not given here
[19] = target: NADPH oxidase 4 (Homo sapiens) (UniProt Q9NPH5); assay: NOX4-dependent H2O2 signal modulators, primary screen, NOX inhibitor project, cell-based, HEK293-NOX4, tetracycline-induced, Amplex Red fluorescence (AID 1160); details: 45 min, higher = more signal, called active from +8 up or from −8 down
[20] = target: NADPH oxidase 5 (Homo sapiens) (UniProt Q96PH1); assay: NOX5-dependent H2O2 signal modulators, primary screen, NOX inhibitor project, cell-based, HEK293-NOX5, Amplex Red fluorescence (AID 1161); details: HEK293-NOX5, ionomycin, 45 min, higher = more signal
NADPH oxidase 5 (Homo sapiens), sequence (Q96PH1 whole entry, looked up): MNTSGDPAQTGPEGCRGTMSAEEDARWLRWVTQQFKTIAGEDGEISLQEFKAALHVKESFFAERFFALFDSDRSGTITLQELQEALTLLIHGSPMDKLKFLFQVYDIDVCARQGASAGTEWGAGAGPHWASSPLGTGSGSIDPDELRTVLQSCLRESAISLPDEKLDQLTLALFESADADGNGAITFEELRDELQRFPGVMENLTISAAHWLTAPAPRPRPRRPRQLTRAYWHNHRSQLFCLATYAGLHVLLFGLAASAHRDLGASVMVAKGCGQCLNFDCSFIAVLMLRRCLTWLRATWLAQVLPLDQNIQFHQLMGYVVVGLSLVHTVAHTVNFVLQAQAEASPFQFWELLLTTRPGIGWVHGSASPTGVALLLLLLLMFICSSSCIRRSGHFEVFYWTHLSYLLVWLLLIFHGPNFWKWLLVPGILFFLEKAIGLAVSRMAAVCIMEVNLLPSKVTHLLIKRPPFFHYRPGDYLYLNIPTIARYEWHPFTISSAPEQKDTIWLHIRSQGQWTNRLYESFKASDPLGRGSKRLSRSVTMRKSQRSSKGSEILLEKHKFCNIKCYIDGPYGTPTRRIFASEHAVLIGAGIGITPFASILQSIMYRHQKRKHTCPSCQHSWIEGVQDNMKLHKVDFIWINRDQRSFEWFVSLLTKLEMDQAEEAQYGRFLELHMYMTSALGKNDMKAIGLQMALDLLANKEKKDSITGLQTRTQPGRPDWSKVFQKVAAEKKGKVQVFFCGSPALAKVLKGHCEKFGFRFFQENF

Streptavidin (Streptomyces avidinii), sequence (P22629 whole entry, looked up): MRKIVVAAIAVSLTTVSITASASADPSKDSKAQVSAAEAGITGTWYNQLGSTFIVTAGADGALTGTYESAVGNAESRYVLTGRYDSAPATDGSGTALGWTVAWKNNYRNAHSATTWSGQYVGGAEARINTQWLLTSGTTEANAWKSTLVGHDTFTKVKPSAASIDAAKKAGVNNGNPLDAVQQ
NADPH oxidase 4 (Homo sapiens), sequence (Q9NPH5 whole entry, looked up): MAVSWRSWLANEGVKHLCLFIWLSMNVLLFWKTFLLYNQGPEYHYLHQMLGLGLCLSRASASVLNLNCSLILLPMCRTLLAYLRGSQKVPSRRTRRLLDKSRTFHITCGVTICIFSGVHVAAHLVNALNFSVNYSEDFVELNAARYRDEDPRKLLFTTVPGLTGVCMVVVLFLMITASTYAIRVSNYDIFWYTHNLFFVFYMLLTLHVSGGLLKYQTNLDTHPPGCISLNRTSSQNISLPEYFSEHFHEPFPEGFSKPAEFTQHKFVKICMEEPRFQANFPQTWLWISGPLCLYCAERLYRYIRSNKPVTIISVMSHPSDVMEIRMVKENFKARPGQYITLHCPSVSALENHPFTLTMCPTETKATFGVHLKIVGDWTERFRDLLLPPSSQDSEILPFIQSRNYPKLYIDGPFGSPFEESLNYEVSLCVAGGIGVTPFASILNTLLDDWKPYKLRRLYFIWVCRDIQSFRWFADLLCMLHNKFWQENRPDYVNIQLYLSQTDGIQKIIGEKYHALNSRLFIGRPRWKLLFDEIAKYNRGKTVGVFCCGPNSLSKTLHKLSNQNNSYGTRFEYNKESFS
Torsin-1A (Homo sapiens), sequence (O14656 whole entry, looked up): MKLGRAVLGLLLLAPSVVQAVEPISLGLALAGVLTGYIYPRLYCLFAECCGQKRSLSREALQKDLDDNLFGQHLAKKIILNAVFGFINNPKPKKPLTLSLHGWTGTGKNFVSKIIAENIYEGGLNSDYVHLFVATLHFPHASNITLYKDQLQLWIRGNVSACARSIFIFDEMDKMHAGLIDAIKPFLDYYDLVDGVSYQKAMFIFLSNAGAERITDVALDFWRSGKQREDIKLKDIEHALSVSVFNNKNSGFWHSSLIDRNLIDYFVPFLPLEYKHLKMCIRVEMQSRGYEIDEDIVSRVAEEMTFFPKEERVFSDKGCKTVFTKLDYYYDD
NADPH oxidase 2 (Homo sapiens), sequence (P04839 whole entry, looked up): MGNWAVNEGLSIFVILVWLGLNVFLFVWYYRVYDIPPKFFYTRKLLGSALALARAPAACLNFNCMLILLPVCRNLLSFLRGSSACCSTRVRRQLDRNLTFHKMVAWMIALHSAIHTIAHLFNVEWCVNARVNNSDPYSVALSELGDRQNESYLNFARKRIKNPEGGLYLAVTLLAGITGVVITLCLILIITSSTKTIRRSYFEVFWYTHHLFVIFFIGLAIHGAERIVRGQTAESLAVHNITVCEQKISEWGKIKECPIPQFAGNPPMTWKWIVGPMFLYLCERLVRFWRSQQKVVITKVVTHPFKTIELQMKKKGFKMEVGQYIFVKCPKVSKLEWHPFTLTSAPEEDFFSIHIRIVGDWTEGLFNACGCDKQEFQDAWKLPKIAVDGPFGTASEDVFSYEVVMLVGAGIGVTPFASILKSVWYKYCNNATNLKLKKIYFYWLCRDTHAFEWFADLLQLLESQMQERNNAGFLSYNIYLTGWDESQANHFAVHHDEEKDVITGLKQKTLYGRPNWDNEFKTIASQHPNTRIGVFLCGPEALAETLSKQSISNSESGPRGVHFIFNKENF

## O=C(NCc1ccc(F)cc1)[C@H]1C[C@H]2C(=O)NCC(=O)N2[C@H]1c1ccc(O)cc1
[1]
  composite z-score: 0.205
[2]
  z-score: -0.764 (inactive)
[3]
  z-score: 0.3 (inactive)
[4]
  z-score: 0.0124 (inactive)
[5]
  z-score: -0.0067 (inactive)
[6]
  composite z-score: -0.311
[7]
  composite z-score: 0.177
[8]
  composite z-score: 0.134
[9]
  composite z-score: 1.82
[10]
  composite z-score: 1.69
[11]
  z-score: 0.357 (inactive)
[12]
  composite z-score: 0.239
[13]
  z-score: 1.11 (inactive)
[14]
  z-score: 0.285 (inactive)
[15]
  z-score: -2.04 (inactive)
[16]
  z-score: 0.4 (inactive)
[17]
  z-score: -0.337
[18]
  z-score: 0.992 (inactive)
[19]
  z-score: 0.558 (inactive)
[20]
  z-score: 0.693

## CCOC(=O)C[C@H]1[C@H](OC(=O)Cc2ccc3c(c2)OCO3)[C@@H](NC(=O)c2ccc3ccccc3n2)c2cc(OCCCO)ccc2N1C(=O)c1ccc2ccccc2n1
[1]
  composite z-score: 0.593
[2]
  z-score: -1.23 (inactive)
[3]
  z-score: -1.4 (inactive)
[4]
  z-score: 6.51 (inactive)
[5]
  z-score: -1.03 (inactive)
[6]
  composite z-score: 0.363
[7]
  composite z-score: -0.128
[8]
  composite z-score: 0.451
[9]
  composite z-score: 0.339
[10]
  composite z-score: 0.301
[11]
  z-score: 3.01 (inactive)
[12]
  composite z-score: 0.103
[13]
  z-score: 15.8 (active)
[14]
  z-score: 2.25 (inactive)
[15]
  z-score: -1.37 (inactive)
[16]
  z-score: -0.0077 (inactive)
[17]
  z-score: 1.3
[18]
  z-score: 0.11 (inactive)
[19]
  z-score: 0.204 (inactive)
[20]
  z-score: -2.65

## COc1ccc(CCNC(=O)[C@@]2(c3ccc([N+](=O)[O-])cc3)CC(=O)N(C3CCCCC3)[C@@H]2c2ccc(CO)cc2)cc1
[1]
  composite z-score: 0.199
[2]
  z-score: -1.48 (inactive)
[3]
  z-score: 0.733 (inactive)
[4]
  z-score: -0.125 (inactive)
[5]
  z-score: -1.11 (inactive)
[6]
  composite z-score: 0.0841
[7]
  composite z-score: 0.249
[8]
  composite z-score: 0.358
[9]
  composite z-score: 0.56
[10]
  composite z-score: 0.137
[11]
  z-score: 1.31 (inactive)
[12]
  composite z-score: 0.213
[13]
  z-score: 0.965 (inactive)
[14]
  z-score: -0.0966 (inactive)
[15]
  z-score: 1.03 (inactive)
[16]
  z-score: -0.383 (inactive)
[17]
  z-score: -0.112
[18]
  z-score: -1.05 (inactive)
[19]
  z-score: 0.479 (inactive)
[20]
  z-score: 0.0392

## CCCCCCc1nc(Cc2cc(OC)c(OC)c(OC)c2)cc2c1[Si](C(C)C)(C(C)C)OC2
[1]
  composite z-score: 0.03
[2]
  z-score: -5.33 (inactive)
[3]
  z-score: -0.012 (inactive)
[4]
  z-score: 0.498 (inactive)
[5]
  z-score: -0.419 (inactive)
[6]
  composite z-score: 0.0761
[7]
  composite z-score: 0.0973
[8]
  composite z-score: 0.108
[9]
  composite z-score: -0.282
[10]
  composite z-score: 0.724
[11]
  z-score: -0.56 (inactive)
[12]
  composite z-score: -0.131
[13]
  z-score: 0.88 (inactive)
[14]
  z-score: -0.221 (inactive)
[15]
  z-score: 0.908 (inactive)
[16]
  z-score: -0.718 (inactive)
[17]
  z-score: 0.552
[18]
  z-score: -4.01 (inactive)
[19]
  z-score: -1.88 (inactive)
[20]
  z-score: -5.31

## CC(CO)N1C(=O)[C@@H]2[C@H]3C(=O)OCC=C[C@H]3OC23C=CCN(Cn2nnc4ccccc42)C(=O)[C@@H]13 (stereo not given in full)
[1]
  composite z-score: -0.33
[2]
  z-score: -0.407 (inactive)
[3]
  z-score: 1.48 (inactive)
[4]
  z-score: 0.0524 (inactive)
[5]
  z-score: -0.391 (inactive)
[6]
  composite z-score: -0.78
[7]
  composite z-score: -0.213
[8]
  composite z-score: -0.49
[9]
  composite z-score: -1.26
[10]
  composite z-score: 0.464
[11]
  z-score: -0.597 (inactive)
[12]
  composite z-score: -0.147
[13]
  z-score: 0.638 (inactive)
[14]
  z-score: 0.359 (inactive)
[15]
  z-score: 0.029 (inactive)
[16]
  z-score: 0.0866 (inactive)
[17]
  z-score: -0.0773
[18]
  z-score: 0.698 (inactive)
[19]
  z-score: 0.672 (inactive)
[20]
  z-score: 1.78

## CCOC(=O)C[C@H]1[C@H](OC(=O)c2ccccc2-c2ccccc2)[C@@H](NC(=O)c2ccc3ccccc3n2)c2cc(OCCCO)ccc2N1C(=O)Cc1ccc(OC)cc1
[1]
  composite z-score: 0.0204
[2]
  z-score: -0.109 (inactive)
[3]
  z-score: 0.485 (inactive)
[4]
  z-score: 1.03 (inactive)
[5]
  z-score: 0.349 (inactive)
[6]
  composite z-score: -0.0997
[7]
  composite z-score: 0.0442
[8]
  composite z-score: 0.253
[9]
  composite z-score: 0.0746
[10]
  composite z-score: 0.336
[11]
  z-score: -0.783 (inactive)
[12]
  composite z-score: 0.0986
[13]
  z-score: 5.91 (inactive)
[14]
  z-score: 1.11 (inactive)
[15]
  z-score: -0.0433 (inactive)
[16]
  z-score: 0.549 (inactive)
[17]
  z-score: -0.303
[18]
  z-score: 0.0348 (inactive)
[19]
  z-score: 1.25 (inactive)
[20]
  z-score: 0.76

## CCN(CC)c1ccc(N2CC=CC34O[C@@H]5/C=C\CCCOC(=O)C5[C@H]3C(=O)N(C(C)CO)[C@@H]4C2=O)cc1 (stereo not given in full)
[1]
  composite z-score: -0.367
[2]
  z-score: 0.307 (inactive)
[3]
  z-score: -1.6 (inactive)
[4]
  z-score: 1.01 (inactive)
[5]
  z-score: -0.695 (inactive)
[6]
  composite z-score: -0.245
[7]
  composite z-score: -0.0986
[8]
  composite z-score: -0.428
[9]
  composite z-score: -0.539
[10]
  composite z-score: 1.19
[11]
  z-score: 1.56 (inactive)
[12]
  composite z-score: -0.0814
[13]
  z-score: 0.733 (inactive)
[14]
  z-score: -0.264 (inactive)
[15]
  z-score: 1.33 (inactive)
[16]
  z-score: -0.306 (inactive)
[17]
  z-score: 0.0073
[18]
  z-score: 0.275 (inactive)
[19]
  z-score: -0.0723 (inactive)
[20]
  z-score: 0.83

## CC1=C2[C@@H](CCc3ccccc3)OB(O)C[C@@H]2[C@@H]2C(=O)N(C)C(=O)[C@@H]2C1
[1]
  composite z-score: 0.318
[2]
  z-score: -0.239 (inactive)
[3]
  z-score: -0.294 (inactive)
[4]
  z-score: -0.866 (inactive)
[5]
  z-score: 0.829 (inactive)
[6]
  composite z-score: -0.0498
[7]
  composite z-score: -0.252
[8]
  composite z-score: -0.126
[9]
  composite z-score: 0.355
[10]
  composite z-score: 0.464
[11]
  z-score: -0.155 (inactive)
[12]
  composite z-score: 0.035
[13]
  z-score: 1.45 (inactive)
[14]
  z-score: 0.454 (inactive)
[15]
  z-score: -0.249 (inactive)
[16]
  z-score: 0.255 (inactive)
[17]
  z-score: -0.391
[18]
  z-score: 0.162 (inactive)
[19]
  z-score: 0.234 (inactive)
[20]
  z-score: -0.54
